Measured values from PubChem BioAssay (NCATS).
Records with an inconclusive call do not appear. Entries that show only a call come without a potency. Active and inactive are the calls of the source. The call rests on the fitted dose curve.

Assay: Primary qHTS for inhibitors of SARS-S pseudo-typed particle cell entry (AID 1479145); further: nearly all actives have a fitted effect of over 45% in size
Conditions: SARS-S pseudotyped particle cell entry, luciferase reporter; series mostly up to 57.1 µM

Compound	Potency
C[C@@H]1CCN(C(=O)[C@H](CCCN=C(N)N)NS(=O)(=O)c2cccc3c2NC[C@H](C)C3)[C@@H](C(=O)O)C1	inactive
CC(=O)OCC(=O)[C@@]12N=C(C)O[C@@H]1C[C@H]1[C@@H]3CCC4=CC(=O)C=C[C@]4(C)[C@H]3[C@@H](O)C[C@@]12C	inactive
CCCSS/C(CCO)=C(\C)N(C=O)Cc1cnc(C)nc1N	inactive
O=C(NN1CCCC1)NS(=O)(=O)c1ccc(Cl)cc1	inactive
COc1cc(O)c(C(=O)c2ccccc2)cc1S(=O)(=O)O	inactive
CCOC(=O)NNc1nncc2ccccc12	inactive
Oc1ccc(CCNCCCCCCNCCc2ccccc2)cc1O	inactive
C[N+]1(CC2COC(c3ccccc3)(C3CCCCC3)O2)CCCCC1 (stereo not given)	inactive
CNC(=O)c1cnn(-c2nc(N)c3ncn([C@@H]4O[C@H](CO)[C@@H](O)[C@H]4O)c3n2)c1	inactive
OC[C@@H](O)[C@H](O)[C@H](O)[C@@H](O)CO	inactive
CC(C)(Oc1ccc(CCNC(=O)c2ccc(Cl)cc2)cc1)C(=O)O	inactive
O=Cc1ccccc1C=O	inactive
Cc1ncc(CSSCc2cnc(C)c(O)c2CO)c(CO)c1O	inactive
C[C@H]1COc2c(C3(N)CC3)c(F)cc3c(=O)c(C(=O)O)cn1c23	inactive
Nc1c(CC(=O)O)cccc1C(=O)c1ccc(Br)cc1	inactive
FC(F)(F)C(Cl)Br (stereo not given)	inactive
Cc1c(F)cc2c(=O)c(C(=O)O)cn3c2c1CCC3C (stereo not given)	inactive
C[C@@H]1C[C@H]2[C@@H]3CCC4=CC(=O)C=C[C@]4(C)[C@@]3(F)[C@@H](O)C[C@]2(C)[C@H]1C(=O)CO	inactive
Oc1cc(O)c2c(c1)O[C@H](c1ccc(O)c(O)c1)[C@H](O)C2	inactive
CC1(C)OC[C@@H](COC(=O)CCc2ccc(OC[C@@H](O)CNCCNC(=O)N3CCOCC3)cc2)O1	inactive

Compound	Potency
C[C@]12CC[C@@H]3c4ccc(O)cc4CC[C@H]3[C@@H]1C[C@@H](O)[C@@H]2O	inactive
Nc1ccc(S(=O)(=O)Nc2nccs2)cc1	inactive
C[C@H](CCC(=O)O)[C@H]1CC[C@H]2[C@@H]3C(=O)C[C@@H]4CC(=O)CC[C@]4(C)[C@H]3CC(=O)[C@]12C	inactive
C#C[C@]1(O)CC[C@H]2[C@@H]3CCc4cc(OC)ccc4[C@H]3CC[C@@]21C	inactive
O=C(O)COC(=O)Cc1ccccc1Nc1c(Cl)cccc1Cl	inactive
c1ccc(CN(CC2=NCCN2)c2ccccc2)cc1	inactive
CC(C(=O)O)c1ccc2c(c1)Cc1cccnc1O2 (stereo not given)	inactive
CCOC(=O)C1=C[C@]2(CC)CCCN3CCc4c(n1c1ccccc41)[C@@H]32	inactive
CO[C@]1(NC(=O)CSC(F)F)C(=O)N2C(C(=O)O)=C(CSc3nnnn3CCO)CO[C@H]21	inactive
NCCc1ccc(O)c(O)c1	inactive
CC(=O)N[C@H]1[C@H]([C@H](O)[C@H](O)CO)OC(C(=O)O)=C[C@@H]1N=C(N)N	inactive
O=C1C(c2[nH]c3ccccc3c2O)=Nc2ccccc21	inactive
COc1ccc(CN(CCN(C)C)c2ncccn2)cc1	inactive
Nc1nc2ncc(CNc3ccc(C(=O)N[C@@H](CCC(=O)O)C(=O)O)cc3)nc2c(=O)[nH]1	inactive
C/C=C/c1ccc(OC)cc1	inactive
NC(=O)CC[C@@H](N)C(=O)O	inactive
CCCCCOc1ccc(C2SC(=O)NC2=O)cc1OCC (stereo not given)	inactive
CC[N+](CC)(CC)CCOC(=O)C(C1CCCC1)C1CCCC1	inactive
NCCNC(=O)c1ccc(Cl)cn1	inactive
OC1C(O)C(O)C(O)C(O)C1O (stereo not given)	inactive

Assay: Primary qHTS for Huh7 cytotoxicity: counterscreen for inhibitors of MERS-S pseudotyped particle cell entry (AID 1479147)
Conditions: cell viability read-out; series mostly up to 57.1 µM

Compound	Potency
C[C@@H]1CCN(C(=O)[C@H](CCCN=C(N)N)NS(=O)(=O)c2cccc3c2NC[C@H](C)C3)[C@@H](C(=O)O)C1	inactive
CC(=O)OCC(=O)[C@@]12N=C(C)O[C@@H]1C[C@H]1[C@@H]3CCC4=CC(=O)C=C[C@]4(C)[C@H]3[C@@H](O)C[C@@]12C	inactive
CCCSS/C(CCO)=C(\C)N(C=O)Cc1cnc(C)nc1N	inactive
O=C(NN1CCCC1)NS(=O)(=O)c1ccc(Cl)cc1	inactive
COc1cc(O)c(C(=O)c2ccccc2)cc1S(=O)(=O)O	inactive
CCOC(=O)NNc1nncc2ccccc12	inactive
Oc1ccc(CCNCCCCCCNCCc2ccccc2)cc1O	inactive
C[N+]1(CC2COC(c3ccccc3)(C3CCCCC3)O2)CCCCC1 (stereo not given)	inactive
CNC(=O)c1cnn(-c2nc(N)c3ncn([C@@H]4O[C@H](CO)[C@@H](O)[C@H]4O)c3n2)c1	inactive
OC[C@@H](O)[C@H](O)[C@H](O)[C@@H](O)CO	inactive
CC(C)(Oc1ccc(CCNC(=O)c2ccc(Cl)cc2)cc1)C(=O)O	inactive
O=Cc1ccccc1C=O	inactive
Cc1ncc(CSSCc2cnc(C)c(O)c2CO)c(CO)c1O	inactive
C[C@H]1COc2c(C3(N)CC3)c(F)cc3c(=O)c(C(=O)O)cn1c23	inactive
Nc1c(CC(=O)O)cccc1C(=O)c1ccc(Br)cc1	inactive
FC(F)(F)C(Cl)Br (stereo not given)	inactive
Cc1c(F)cc2c(=O)c(C(=O)O)cn3c2c1CCC3C (stereo not given)	inactive
C[C@@H]1C[C@H]2[C@@H]3CCC4=CC(=O)C=C[C@]4(C)[C@@]3(F)[C@@H](O)C[C@]2(C)[C@H]1C(=O)CO	inactive
Oc1cc(O)c2c(c1)O[C@H](c1ccc(O)c(O)c1)[C@H](O)C2	inactive
CC1(C)OC[C@@H](COC(=O)CCc2ccc(OC[C@@H](O)CNCCNC(=O)N3CCOCC3)cc2)O1	inactive

Compound	Potency
C[C@]12CC[C@@H]3c4ccc(O)cc4CC[C@H]3[C@@H]1C[C@@H](O)[C@@H]2O	inactive
Nc1ccc(S(=O)(=O)Nc2nccs2)cc1	inactive
C[C@H](CCC(=O)O)[C@H]1CC[C@H]2[C@@H]3C(=O)C[C@@H]4CC(=O)CC[C@]4(C)[C@H]3CC(=O)[C@]12C	inactive
C#C[C@]1(O)CC[C@H]2[C@@H]3CCc4cc(OC)ccc4[C@H]3CC[C@@]21C	inactive
O=C(O)COC(=O)Cc1ccccc1Nc1c(Cl)cccc1Cl	inactive
c1ccc(CN(CC2=NCCN2)c2ccccc2)cc1	inactive
CC(C(=O)O)c1ccc2c(c1)Cc1cccnc1O2 (stereo not given)	inactive
CCOC(=O)C1=C[C@]2(CC)CCCN3CCc4c(n1c1ccccc41)[C@@H]32	inactive
CO[C@]1(NC(=O)CSC(F)F)C(=O)N2C(C(=O)O)=C(CSc3nnnn3CCO)CO[C@H]21	inactive
NCCc1ccc(O)c(O)c1	inactive
CC(=O)N[C@H]1[C@H]([C@H](O)[C@H](O)CO)OC(C(=O)O)=C[C@@H]1N=C(N)N	inactive
O=C1C(c2[nH]c3ccccc3c2O)=Nc2ccccc21	inactive
COc1ccc(CN(CCN(C)C)c2ncccn2)cc1	inactive
Nc1nc2ncc(CNc3ccc(C(=O)N[C@@H](CCC(=O)O)C(=O)O)cc3)nc2c(=O)[nH]1	inactive
C/C=C/c1ccc(OC)cc1	inactive
NC(=O)CC[C@@H](N)C(=O)O	inactive
CCCCCOc1ccc(C2SC(=O)NC2=O)cc1OCC (stereo not given)	inactive
CC[N+](CC)(CC)CCOC(=O)C(C1CCCC1)C1CCCC1	inactive
NCCNC(=O)c1ccc(Cl)cn1	inactive
OC1C(O)C(O)C(O)C(O)C1O (stereo not given)	inactive
